Bioassay records deposited in PubChem BioAssay by National Center for Advancing Translational Sciences (NCATS).
Most compounds without a hit are left out; they make up all but 0.96% or so of the library.
Fluorescein autfl = compound autofluorescence in fluorescein spectral region | Compound autofluorescence, 480/540 nm, fluorescein-equivalent; hits give high values | max fluorescein-equivalent concentration, M | hit rate 0.91% among 59,000 | AID 593; in the data active means max fluorescein-equivalent concentration above about 10 nM; inconclusive means between about 1.1 nM and that limit
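Compounds were pin-transferred into 100 mM Tris buffer, pH 8.0, and incubated 15 min at room temperature. Fluorescence was read at 480 nm excitation/540 nm emission. Signals were normalized to an on-plate six-point fluorescein standard curve as dye-equivalent concentration.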
Resorufin fluor = compounds fluorescent in resorufin spectral region; Compound fluorescence, resorufin region 547/598 nm, buffer; hits give high values; max dye-equivalent concentration, M; hit rate 0.04% among 59,000; AID 588
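Dye-equivalent concentration values derive from comparing each well's 547/598 nm fluorescence against resorufin standards included on every plate. Incubation was 15 min at room temperature in 100 mM Tris, pH 8.0.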
Rhodamine fluor = compound autofluorescence in rhodamine spectral region. Rhodamine-region fluorescence, 547/598 nm, Tris buffer; hits give high values. max dye-equivalent concentration, M. hit rate 0.05% among 59,000. AID 594; in the data active means max dye-equivalent concentration above about 11 nM; inconclusive means between about 1.1 nM and that limit
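Compounds in 100 mM Tris buffer, pH 8.0, were incubated 15 min at room temperature, then read at 547 nm excitation and 598 nm emission. Fluorescence was normalized against a per-plate six-point rhodamine standard curve as dye-equivalent concentration.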
A647 fluor = A647 region autofluorescence | Compound fluorescence, A647 channel (570/671 nm), Tris buffer | max dye-equivalent concentration, M | 59,000 tested, under 10 active;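 further: values scaled relative to a standard on each plate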
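Tris 100 mM pH 8.0; cpd + A647 stds pin-transferred; 15 min RT; CCD imager, ex 570/em 671. Output = A647-equivalent conc. per cpd conc.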
A488 autofl = compound autofluorescence in A488 spectral region; AID 591; hit rate 0.1% among 59,000; max dye equivalency, M; compound autofluorescence, A488 spectral region, dye equivalency; Compound Type: qHTS ECL - MLSMR
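Readout is A488 dye-equivalent concentration, calibrated by a per-plate six-point Alexa 488 series. Compounds in 100 mM Tris buffer pH 8.0 were incubated 15 min at room temperature. Plates were imaged using 480 nm excitation/540 nm emission filters.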
TexasRed autofl = compound fluoresces in the Texas Red spectral region; hit rate 0.06% among 59,000; max dye-equivalent concentration, M; Compound fluorescence, Texas Red channel, 547/618 nm; hits give high values; in the data active means max dye-equivalent concentration above about 10 nM; inconclusive means between about 1.1 nM and that limit
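Compound fluorescence was read after 15 min at room temperature in 100 mM Tris, pH 8.0, using 547 nm excitation and 618 nm emission across a concentration series. It was expressed as Texas Red dye-equivalent concentration from an on-plate standard curve.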
Starred values were filed as active, the others as inactive; i = inactive; ? = inconclusive; ! = not active in a repeat. Unless noted, how the calls were made is not given here.

SMILES	Fluorescein autfl	Resorufin fluor	Rhodamine fluor	A647 fluor	A488 autofl	TexasRed autofl
C[C@@H]1O[C@H](O[C@@H]2[C@@H](Oc3cc(O)c4c(c3)O[C@H](c3ccc(O)cc3)CC4=O)O[C@@H](CO)[C@@H](O)[C@H]2O)[C@@H](O)[C@H](O)[C@@H]1O	?	i	i	3e-08	i	i
O=c1oc2c(CN3CCCCC3)c(O)ccc2cc1-c1nc2ccccc2[nH]1	2.8e-06M*	i	i	1e-09	1.4e-07M*	i
CCN(CC)c1ccc2c(c1)C(=O)N(C)C2=O	1.1e-08M*	i	i	1e-08	i	?
N#CC1=C(N)SC(N)=C(C#N)C1c1c(Cl)cccc1Cl	i	i	i	8e-09	i	i
COc1cc(C)cc(OC)c1/C=C\C(=O)O	i	i	i	4e-08	i	i
CC(=O)c1sc2nc(-c3cccs3)cc(C(F)(F)F)c2c1N	7.2e-08M*	i	i	1e-09	?	i
COc1ccc(O)c(C(=O)c2cc(C#N)c(=O)n(CCN3CCOCC3)c2)c1	i	i	i	1e-09	i	i
CN(C)c1ncc2nc(-c3cccs3)c(=O)n(C)c2n1	1.5e-08M*	i	i	1.5e-08	i	i
CCCOc1ccc(/C=c2\sc3nc(-c4ccco4)nn3c2=O)cc1OCC	3.2e-08M*	i	i	1.5e-08	?	i
CN1CC=C2C(C#N)=C(N)C(C#N)(C#N)C(CCc3ccccc3)C2C1 (configuration not stated)	4.3e-08M*	i	i	6.3e-09	?	?
CCc1cccc2c3c([nH]c12)[C@](CC)(CC(=O)O)OCC3	?	i	i	4.8e-08	i	i
COc1ccc(-c2ccc(-c3noc(-c4ccccc4C)n3)c(OC)n2)cc1	1.2e-08M*	i	i	1e-09	i	?
Cc1nc2cncnc2n(C2CC2)c1=O	i	i	i	2.8e-08	i	i
CCCCc1cc(=O)oc2c(CN(C)C)c(O)ccc12	?	i	i	2.7e-08	i	i
CC(C)COc1nc2ccccc2nc1C(C#N)C(=O)NC1CCCCC1 (configuration not stated)	7.3e-08M*	i	i	5.1e-08	?	i
CCOC(=O)CNC(=O)c1cc(-c2ccc3c(c2)OCCO3)oc1C	4.5e-08M*	i	i	5.5e-09	?	i
NC(N)=NNC(=O)C(=O)O	i	i	i	1e-09	i	i
COc1ccccc1C1C=C(c2ccc(Cl)cc2)Nc2nc(N3C(=O)CCC3=O)nn21 (configuration not stated)	?	i	i	4.4e-08	i	i
CN(C)c1ncc2nc(-c3cccs3)c(=O)n(CCc3ccccc3)c2n1	i	i	i	1.2e-08	i	?
Cc1c(Nc2nc3ccccc3nc2NS(=O)(=O)c2ccccc2)c(=O)n(-c2ccccc2)n1C	i	i	i	1e-09	i	i
CN(C)CCCNC(=O)c1ccc(-c2ccccc2)cc1	?	i	i	3.9e-08	i	i
Clc1nc(NCCc2ccccc2)c2ncn(-c3ccccc3)c2n1	i	i	i	1e-09	i	i
Cc1cccn2c(=O)c3cc(C#N)c(=NC(=O)c4ccc5c(c4)OCO5)n(CC(C)C)c3nc12	i	i	i	3.6e-08	i	i
COc1ccc(C(=O)N2CCC3(CCN(C(=O)Nc4cccc(C#N)c4)CC3)CC2)cc1	i	i	i	2.9e-09	i	i
Nc1cc(C(=O)O)[nH]c(=O)n1	1.1e-08M*	i	i	6.4e-09	i	i
SMILES	Fluorescein autfl	Resorufin fluor	Rhodamine fluor	A647 fluor	A488 autofl	TexasRed autofl
C[C@H]1CCCC=CC2C[C@H](OC(=O)CN(C)C)C[C@@H]2[C@@H](O)/C=C\C(=O)O1 (some centres not stated)	i	i	i	1.4e-08	i	i
CN(C)c1ccc(/C=c2\sc3n(c2=O)CCCN=3)cc1	1.5e-08M*	i	i	1e-09	i	i
CCOC(=O)CSC1=NC(=O)CS1	2e-08M*	i	i	1e-09	i	i
Cc1ccc(-n2c3c(cc(C(=O)NC4CCSC4=O)c2=O)C(=O)CCC3)cc1 (configuration not stated)	1.1e-08M*	i	i	1.7e-09	i	i
CCOc1ccc(C2C=C(c3ccc(C)cc3)Nc3ncnn32)cc1 (configuration not stated)	1.5e-08M*	i	i	5.4e-09	i	?
Cc1cccc(OCC(=O)NCC(=O)n2nc(C)cc2C)c1	1.2e-08M*	i	i	7.9e-08	i	i
Nc1nc(N)c(N=Nc2ccc(C(=O)O)c(O)c2)c(N)n1	1.4e-08M*	i	i	1e-09	i	i
CC[C@](C)(CN(C)C)OC(=O)c1ccccc1	?	i	i	3.6e-08	i	i
CCN(CC)c1ccc2c(c1)OC(N)=C(C#N)C2c1cccnc1 (configuration not stated)	4.8e-08M*	i	i	1.3e-08	?	i
Cc1ccc(S(=O)(=O)c2cc3c(=O)n4ccccc4nc3n(Cc3ccco3)c2=N)cc1	1.5e-08M*	i	i	7.5e-09	i	?
c1ccc(CC2CCN(c3nc4ccccc4n4nnnc34)CC2)cc1	?	i	i	3.3e-08	i	i
CC(=O)[C@H]1[C@@H]2C(=O)N(c3cccc(Cl)c3)C(=O)[C@@H]2[C@H]2c3ccccc3C=CN21	1.8e-08M*	i	i	1e-09	i	i
C=CCn1c(=O)/c(=C/c2ccc(Cl)cc2)s/c1=C(/C#N)c1nnc2n1CCCCC2	i	i	i	2.3e-09	i	i
O=C(O)C1Sc2[nH]c(=O)sc2C2c3cc(Cl)ccc3OC(=O)C12 (configuration not stated)	i	i	i	1.7e-08	i	i
CC(C)c1ccc2c(c1)CC[C@H]1[C@@](C)(CN)CCC[C@@]21C	?	i	i	1.3e-08	i	?
O=C(c1cnccn1)N1CCC[C@@]2(CCN(c3ccncc3)C2)C1	i	i	i	1e-09	i	i
N#Cc1c(C(F)(F)F)cc(-c2ccccc2)nc1SCc1nc(N)nc(N2CCOCC2)n1	1.6e-08M*	i	i	1e-09	i	i
COc1ccc(CCn2c(=N)c(C#N)cc3c(=O)n4ccccc4nc32)cc1	1e-08M*	i	i	2.7e-09	i	i
